Screening results from PubChem.
The full list was thinned out, with hits kept by preference.
CHX counter – counter-screen hit for Shiga toxin inhibitors, cycloheximide; cell reporter, cycloheximide protein synthesis inhibition counterscreen; max response, %; hit rate 12% among 300,000; in the data active = max response mostly above about 13%, no sharp cut-off; inactive = mostly below about 14%; also: read at 38.3 µM for the half of the compounds with a filed dose; 0% is about no effect
RE007 growth inh – less growth of the S. pombe RE007 Vpr strain. S. pombe RE007 Vpr strain, BacTiter-Glo ATP luminescence, 24 h. hit rate 0.21% among 360,000. AID 651644. Potency, µM (highest dose often 92.2 µM), without a hit: at the top dose activity change, negative = less growth, actives largely listed as inhibitors; active = well fitted falling curve with a large enough effect; inconclusive = small, poorly fitted or top-dose-only effect; inactive = no such curve, though single readings can be large or run the other way; also: potency is read from the fitted curve at half-maximal effect; % is scaled to controls: 0 for no effect and ±100 for the full control effect; nearly all actives have a fitted effect of over 50% in size
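Fission yeast strain RE007, carrying one chromosomally integrated HIV-1 vpr copy, was seeded at OD 0.01 in PMG+AL medium with 23 nL pinned compound. After 24 h at 30 °C and 99% humidity, viability was read by BacTiter-Glo luminescence.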
Tb PYK inh – blocks Trypanosoma brucei pyruvate kinase. TbPYK enzyme, Kinase-Glo Plus ATP luminescence, 45 min. Potency, µM (series often up to 76.8 µM), inactives show at the top dose activity, negative = inhibition, hits mostly inhibitors. hit rate 0.12% among 410,000; also: potency is read from the fitted curve at half-maximal effect; % is scaled to controls: 0 for no effect and ±100 for the full control effect; nearly all actives have a fitted effect of over 50% in size
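Glycolytic pyruvate kinase of T. brucei was incubated with substrate, test compound and 130 uM ADP for 45 minutes at room temperature. Luminescent Kinase-Glo Plus signal was measured after 10 minutes.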
Giardia FBPA inh – inhibitors of Giardia lamblia fructose-1,6-bisphosphate aldolase; A8B2U2; purified Giardia FBPA; Potency, µM (doses to about 59.6 µM), for the others: top-dose activity, negative = inhibition, hits mostly inhibitors; hit rate 0.71% among 290,000; AID 2451; also: potency is read from the fitted curve at half-maximal effect; % is scaled to controls: 0 for no effect and ±100 for the full control effect; nearly all actives have a fitted effect of over 55% in size
Target sequence (A8B2U2 whole entry, looked up): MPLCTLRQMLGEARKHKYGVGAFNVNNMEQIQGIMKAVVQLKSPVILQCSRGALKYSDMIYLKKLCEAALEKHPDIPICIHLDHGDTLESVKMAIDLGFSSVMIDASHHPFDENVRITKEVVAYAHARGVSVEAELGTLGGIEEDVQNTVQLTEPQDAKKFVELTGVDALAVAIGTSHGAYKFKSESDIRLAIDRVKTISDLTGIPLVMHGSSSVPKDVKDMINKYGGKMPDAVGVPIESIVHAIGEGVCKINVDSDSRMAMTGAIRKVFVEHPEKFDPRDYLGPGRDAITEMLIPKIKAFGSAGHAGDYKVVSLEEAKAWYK
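40 nM FBPA preincubated 10 min at RT with compound (up to 57.5 uM final), then substrate plus GAPDH/TPI/NAD/arsenate coupling and diaphorase/resazurin added. Fluorescence read after 20 min at RT, 525/598 nm.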
LmPK inhibitor – inhibitors of Leishmania mexicana pyruvate kinase; Q27686; purified LmPK, Kinase-Glo ATP luminescence, 1 h; Potency, µM (highest dose often 57.5 µM), for the others: at the top dose activity change, negative = inhibition, usual class: inhibitors; hit rate 0.37% among 290,000; AID 1721; also: potency is read from the fitted curve at half-maximal effect; % is scaled to controls: 0 for no effect and ±100 for the full control effect
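Pyruvate kinase activity monitored as ATP production (luciferase luminescence). Conditions: 0.1 nM enzyme, 0.5 mM PEP, 0.1 mM ADP, 1 h, RT; normalized against uninhibited and no-enzyme wells.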
Shiga toxin inh – Shiga toxin inhibition. Vero cells, Shiga toxin protein synthesis inhibition reporter. inhibition, % at 38.7 µM. hit rate 9.2% among 290,000; in the data active = inhibition mostly above about 28%, no sharp cut-off; inactive = mostly below about 43%; also: 0% is about no effect
An asterisk follows results filed as active; [ ] = dose if it differs, or a comment. Unless noted, calls follow the shape of the dose curve; as a rule, active = well fitted curve in the direction sought with a large enough effect; inconclusive = small, poorly fitted or top-dose-only effect, or another doubt; inactive = no such curve, though single readings can be large; an effect the other way counts as inactive or inconclusive.

Results for COc1ccc(/C=C2\SC(=S)N(CC(=O)NCCO)C2=O)cc1 ?
CHX counter: 21*; RE007 growth inh: 13%; Tb PYK inh: -2%; Giardia FBPA inh: 3%; LmPK inhibitor: -7%; Shiga toxin inh: 30

How did NC(=O)COC(=O)c1ccccc1Nc1ccc(SC(F)F)cc1 do in these assays?
CHX counter: 14*; RE007 growth inh: 39%; Tb PYK inh: 10%; Giardia FBPA inh: 3%; LmPK inhibitor: -5%; Shiga toxin inh: 40

What do the screens show for `CC[C@H](C)[C@H](NC(=O)[C@H](Cc1cnc[nH]1)NC(=O)[C@@H](NC(=O)[C@H](CCCNC(=N)N)NC(=O)[C@H](CCCCN)NC(=O)[C@H](CCCNC(=N)N)NC(=O)[C@H](CCCCN)NC(=O)[C@@H](N)CC(N)=O)[C@@H](C)CC)C(=O)NCC(=O)N1CCC[C@H]1C(=O)NCC(=O)N[C@@H](CCCNC(=N)N)C(=O)N[C@@H](C)C(=O)N[C@@H](Cc1ccccc1)C(=O)N[C@@H](Cc1ccc(O)cc1)C(=O)N[C@H](C(=O)N[C@H](C(=O)N[C@@H](CCCCN)C(=O)N[C@@H](CC(N)=O)C(=O)N[C@H](C(=O)N[C@H](C(=O)NCC(=O)N[C@H](C(=O)N[C@H](C(=O)N[C@@H](CS)C(=O)O)[C@@H](C)CC)[C@@H](C)O)[C@@H](C)CC)[C@@H](C)CC)[C@@H](C)O)[C@@H](C)O`?
CHX counter: -2; Giardia FBPA inh: 0%; Shiga toxin inh: 2

Results for O=C(O)c1cccc(Nc2ncnc3scc(-c4ccccc4)c23)c1 ?
Tb PYK inh: 3%

Results for CSc1ccccc1OCc1cc(C(=O)N(C)Cc2ccncn2)no1 ?
CHX counter: 49*; RE007 growth inh: -9%; Tb PYK inh: 1%; LmPK inhibitor: 0%; Shiga toxin inh: 105*

How did CCOC(=O)N/N=C/c1c(C)nn(-c2cccc(C(F)(F)F)c2)c1Cl do in these assays?
CHX counter: 13*; RE007 growth inh: 18%; Tb PYK inh: -2%; Giardia FBPA inh: 0%; LmPK inhibitor: 2%; Shiga toxin inh: 35

What do the screens show for `O=C(ONC1=NCCCCC1)c1cccc([N+](=O)[O-])c1`?
CHX counter: 9; RE007 growth inh: 5%; Tb PYK inh: -4%; Giardia FBPA inh: 0%; LmPK inhibitor: -7%; Shiga toxin inh: 12

How did Cc1ccc(C)c(-n2nnc(-c3nc(-c4ccccc4C)no3)c2C)c1 do in these assays?
Tb PYK inh: 7%

Results for Cc1ccc(N2C(=O)C3C(C2=O)C(C(=O)c2ccc(Cl)cc2)N2CCCC32)cc1 (stereo not given) ?
CHX counter: 14; RE007 growth inh: -19%; Tb PYK inh: 3%; Giardia FBPA inh: -5%; LmPK inhibitor: 8%; Shiga toxin inh: 16

How did CCOc1cccc(C(=O)Nc2ccc(N3CCCC3)cc2)c1 do in these assays?
CHX counter: 17*; RE007 growth inh: 11%; Tb PYK inh: inconclusive; Giardia FBPA inh: -4%; LmPK inhibitor: 5%; Shiga toxin inh: 48

What do the screens show for `CCOc1ccc(CNS(=O)(=O)c2cc(-c3cc(C)no3)ccc2OC)cc1OC`?
CHX counter: 12; RE007 growth inh: 8%; Tb PYK inh: -2%; LmPK inhibitor: 3%; Shiga toxin inh: -2

Results for Cc1nnc(NC(=O)c2nc(S(=O)(=O)Cc3ccccc3)ncc2Cl)s1 ?
CHX counter: 63*; RE007 growth inh: -4%; Tb PYK inh: -9%; LmPK inhibitor: 0%; Shiga toxin inh: 86*

How did Oc1ccccc1-c1cc(-c2ccco2)[nH]n1 do in these assays?
CHX counter: 47*; RE007 growth inh: -21%; Tb PYK inh: -2%; Giardia FBPA inh: -18%; LmPK inhibitor: -5%; Shiga toxin inh: 134*

How did ON=C1c2ccccc2-c2ccccc21 do in these assays?
CHX counter: 25*; RE007 growth inh: -7%; Tb PYK inh: 1%; Giardia FBPA inh: 3%; LmPK inhibitor: 5%; Shiga toxin inh: 23*

How did Cc1nc(C)c(-c2ccc(SCc3ccccc3F)nn2)s1 do in these assays?
CHX counter: 33*; RE007 growth inh: 26%; Tb PYK inh: -1%; Giardia FBPA inh: 2%; LmPK inhibitor: 6%; Shiga toxin inh: 119*

Results for COc1cc(CNCc2cccs2)ccc1OCc1cccs1 ?
CHX counter: 17; RE007 growth inh: -3%; Tb PYK inh: -6%; Giardia FBPA inh: -12%; LmPK inhibitor: -3%; Shiga toxin inh: -8

Results for CCCCn1c(-c2cccs2)nc2oc3ccccc3c(=O)c2c1=O ?
CHX counter: -2; RE007 growth inh: 2%; Tb PYK inh: -24%; Giardia FBPA inh: 3%; LmPK inhibitor: -2%; Shiga toxin inh: -9

How did CSc1nnc(-c2ccc(NC(N)=S)cc2)o1 do in these assays?
CHX counter: 14*; RE007 growth inh: 11%; Tb PYK inh: -17%; Giardia FBPA inh: -5%; LmPK inhibitor: -7%; Shiga toxin inh: 22

What do the screens show for `C=CCn1c(C)cc(-c2csc(NC)n2)c1C`?
CHX counter: 1; RE007 growth inh: -3%; Tb PYK inh: -13%; Giardia FBPA inh: inconclusive; LmPK inhibitor: -9%; Shiga toxin inh: -4

What do the screens show for `CCOC(=O)C1CCCN(C(=O)C2(c3ccc(Cl)cc3)CCCC2)CC1` (stereo not given)?
RE007 growth inh: 0%; Tb PYK inh: 6%

How did C=CCn1c(-c2ccc(OC)cc2)nc2ccccc21 do in these assays?
CHX counter: 36*; RE007 growth inh: inconclusive; Tb PYK inh: -7%; Giardia FBPA inh: -15%; LmPK inhibitor: -4%; Shiga toxin inh: 30*

Results for CC(=C/c1ccc(C(C)C)cc1)/C=N/NC(=O)Cn1nnnc1N ?
CHX counter: 13; RE007 growth inh: -3%; Tb PYK inh: 1%; Giardia FBPA inh: 1%; LmPK inhibitor: 1%; Shiga toxin inh: 23

Results for CN1CCN(C(=O)CCN2C(=O)c3ccccc3C2=O)CC1 ?
CHX counter: 1; RE007 growth inh: 2%; Tb PYK inh: 1%; Giardia FBPA inh: 5%; LmPK inhibitor: 2%; Shiga toxin inh: 1

How did COc1ccc(NC(=O)c2ccc(S(=O)(=O)NCc3cccnc3)cc2)cc1 do in these assays?
CHX counter: 9.5*; RE007 growth inh: 2%; Tb PYK inh: 0%; LmPK inhibitor: 3%; Shiga toxin inh: 31

What do the screens show for `C=CCn1c(-c2csc3c2CCC(C)C3)n[nH]c1=S` (stereo not given)?
CHX counter: 3; RE007 growth inh: 2%; Tb PYK inh: inconclusive; Giardia FBPA inh: 6%; LmPK inhibitor: inconclusive; Shiga toxin inh: -55

How did CCOC(=O)c1cnc2ccc(C)cc2c1NCCc1ccc(OC)c(OC)c1 do in these assays?
Tb PYK inh: -4%

How did Cc1c(CC(=O)O)c(=O)oc2cc(OCc3ccc(F)cc3F)ccc12 do in these assays?
CHX counter: 5; RE007 growth inh: 10%; Tb PYK inh: -6%; Giardia FBPA inh: 4%; LmPK inhibitor: 0%; Shiga toxin inh: 10

Results for COc1cccc(NC(=O)N(CCC(C)C)C2CCN(C(C)C)CC2)c1 ?
Tb PYK inh: -3%

How did CCNC(=O)CCCOc1ccc(Cl)cc1Cl do in these assays?
CHX counter: 29*; RE007 growth inh: 12%; Tb PYK inh: -4%; Giardia FBPA inh: 4%; LmPK inhibitor: -1%; Shiga toxin inh: 54*

What do the screens show for `O=C(CC1SC(=O)N(c2ccccc2)C1=O)Nc1ccc(Cl)cc1` (stereo not given)?
CHX counter: 14*; RE007 growth inh: 0%; Tb PYK inh: -6%; Giardia FBPA inh: -9%; LmPK inhibitor: 3%; Shiga toxin inh: 46

How did O=C(O)c1cnn(-c2nc(-c3ccc(Cl)cc3)cs2)c1C(F)(F)F do in these assays?
CHX counter: 53*; RE007 growth inh: 1%; Tb PYK inh: 5%; Giardia FBPA inh: 11%; LmPK inhibitor: 0%; Shiga toxin inh: 82*
